The results in this text go back to PubChem BioAssay (EPA / NIEHS).

Read-out in test [1]: Human Leukocyte Antigen - DR isotype (HLADR), HLA-DRA (gene 3122)
As to the kind of experiment: BSK_BE3C_HLADR: BioMAP Diversity Plus: BE3C Assay for Human Leukocyte Antigen - DR isotype (HLADR) Biomarker Activity (AID 2283032). The conditions noted are these: primary human bronchial epithelial cells; actives raise or lower the signal. The method, boiled down: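 Cell-surface HLA-DR ELISA readout at 24 h after dosing in the BE3C primary human lung bronchial epithelial system; gain or loss of signal against DMSO, with parallel sulforhodamine B staining of total protein for overt cytotoxicity.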

Read-out in test [2]: Vascular cell adhesion molecule 1 (VCAM1), VCAM1 (gene 7412)
Briefly: BSK_4H_VCAM1: BioMAP Diversity Plus: 4H Assay for Vascular cell adhesion molecule 1 (VCAM1) Biomarker Activity (AID 2283033).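 Also: cell-surface VCAM-1 protein measured by ELISA.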 As to conditions: primary human endothelial cells (HUVEC); actives raise or lower the signal. In a few lines: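 VCAM-1 ELISA read 24 h after chemical dosing of HUVEC in the BioMAP 4H system, with gain or loss of signal fitted relative to DMSO. Parallel SRB staining (560 nm) checked overt cytotoxicity.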

Read-out in test [3]: Interferon-gamma inducible Protein 10 (IP10), CXCL10 (gene 3627)
As to the kind of experiment: BSK_BE3C_IP10: BioMAP Diversity Plus: BE3C Assay for Interferon-gamma inducible Protein 10 (IP10) Biomarker Activity (AID 2283034). As to conditions: primary human bronchial epithelial cells; actives raise or lower the signal. The method, boiled down: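 IP-10 quantified by ELISA in human primary bronchial epithelial cell cultures at 24 hours post-dosing. Gain or loss of signal fitted relative to DMSO; parallel SRB staining assessed overt cytotoxicity.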

Read-out in test [4]: Monokine induced gamma interferon (MIG), CXCL9 (gene 4283)
Briefly: BSK_BE3C_MIG: BioMAP Diversity Plus: BE3C Assay for Monokine induced gamma interferon (MIG) Biomarker Activity (AID 2283035). As to conditions: primary human bronchial epithelial cells; actives raise or lower the signal. In a few lines: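 hu bronchial epithelial 1° cells, 24 h cpd; MIG by ELISA; bidirectional fit, DMSO = baseline.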

Read-out in test [5]: Transforming growth factor beta 1 (TGFb1), TGFB1 (gene 7040)
Briefly: BSK_BE3C_TGFb1: BioMAP Diversity Plus: BE3C Assay for Transforming growth factor beta 1 (TGFb1) Biomarker Activity (AID 2283036;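 also: TGF-b1 protein level measured by ELISA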). The conditions noted are these: primary human bronchial epithelial cells; actives raise or lower the signal. The method, boiled down: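 ELISA readout of TGF-b1 from human lung bronchial epithelial primary cells, taken 24 h post-treatment. Gain or loss of signal fitted relative to DMSO baseline, with parallel SRB staining for overt cytotoxicity.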

Read-out in test [6]: Plasminogen activator inhibitor-1 (PAI1), SERPINE1 (gene 5054)
Briefly: BSK_BE3C_PAI1: BioMAP Diversity Plus: BE3C Assay for Plasminogen activator inhibitor-1 (PAI1) Biomarker Activity (AID 2283037). The conditions noted are these: primary human bronchial epithelial cells; actives raise or lower the signal. The method, boiled down: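 PAI-1 was measured by ELISA in human primary bronchial epithelial cultures 24 h after chemical dosing, with cytotoxicity checked by SRB total-protein staining in parallel cultures. Activity was fitted in both directions relative to DMSO.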

Read-out in test [7]: Urokinase-type plasminogen activator receptor (uPAR), PLAUR (gene 5329)
As to the kind of experiment: BSK_BE3C_uPAR: BioMAP Diversity Plus: BE3C Assay for Urokinase-type plasminogen activator receptor (uPAR) Biomarker Activity (AID 2283039).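 Also: cells exposed to compound for one day before measurement.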 The conditions noted are these: primary human bronchial epithelial cells; actives raise or lower the signal. The method, boiled down:
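uPAR levels were measured by ELISA after 24 h compound treatment of primary human bronchial epithelial cells, fitted in both directions relative to DMSO. Parallel SRB staining served as the cytotoxicity read-out.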

Read-out in test [8]: Interleukin-6 (IL6), IL6 (gene 3569)
Briefly: BSK_CASM3C_IL6: BioMAP Diversity Plus: CASM3C Assay for Interleukin-6 (IL6) Biomarker Activity for (AID 2283040). As to conditions: primary human coronary artery smooth muscle cells; actives raise or lower the signal.

Read-out in test [9]: Tissue plasminogen activator (tPA), PLAT (gene 5327)
Briefly: BSK_BE3C_tPA: BioMAP Diversity Plus: BE3C Assay for Tissue plasminogen activator (tPA) Biomarker Activity (AID 2283041).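 As to outcome: tPA level quantified by ELISA one day after compound addition.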 The conditions noted are these: primary human bronchial epithelial cells; actives raise or lower the signal. In a few lines: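 tPA measured by ELISA 24 h after dosing human primary bronchial epithelial cells (BE3C system). Changes in either direction were fitted against DMSO. Parallel cultures were stained with SRB to flag overt cytotoxicity.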

Read-out in test [10]: Interleukin-8 (IL8), CXCL8 (gene 3576)
Briefly: BSK_CASM3C_IL8: BioMAP Diversity Plus: CASM3C Assay for Interleukin-8 (IL8) Biomarker Activity (AID 2283042).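 Also: IL-8 protein level quantified by ELISA.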 As to conditions: primary human coronary artery smooth muscle cells; actives raise or lower the signal.

Read-out in test [11]: Human Leukocyte Antigen - DR isotype (HLADR), HLA-DRA (gene 3122)
Briefly: BSK_CASM3C_HLADR: BioMAP Diversity Plus: CASM3C Assay for Human Leukocyte Antigen - DR isotype (HLADR) Biomarker Activity (AID 2283043).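 Also: cell-surface HLA-DR protein level quantified by ELISA.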 The conditions noted are these: primary human coronary artery smooth muscle cells; actives raise or lower the signal.

Read-out in test [12]: Macrophage colony-stimulating factor (MCSF), CSF1 (gene 1435)
Briefly: BSK_CASM3C_MCSF: BioMAP Diversity Plus: CASM3C Assay for Macrophage colony-stimulating factor (MCSF) Biomarker Activity (AID 2283044).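 Also: M-CSF protein amount quantified by ELISA after 24 h exposure.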 The conditions noted are these: primary human coronary artery smooth muscle cells; actives raise or lower the signal.

Read-out in test [13]: Low-density lipoprotein receptor (LDLR), LDLR (gene 3949)
As to the kind of experiment: BSK_CASM3C_LDLR: BioMAP Diversity Plus: CASM3C Assay for Low-density lipoprotein receptor (LDLR) Biomarker Activity (AID 2283045).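 Also: LDLR protein level on the cell surface quantified by ELISA.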 The conditions noted are these: primary human coronary artery smooth muscle cells; actives raise or lower the signal.

Read-out in test [14]: Monocyte Chemoattractant Protein-1 (MCP1), CCL2 (gene 6347)
Briefly: BSK_CASM3C_MCP1: BioMAP Diversity Plus: CASM3C Assay for Monocyte Chemoattractant Protein-1 (MCP1) Biomarker Activity (AID 2283046).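 Also: MCP-1 level quantified by ELISA 24 h after dosing.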 The conditions noted are these: primary human coronary artery smooth muscle cells; actives raise or lower the signal.

The nature of test [15]: BSK_CASM3C_Proliferation: Cell Proliferation Assessment in the BioMAP Diversity Plus: CASM3C Assay (AID 2283047).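 Also: sulforhodamine B total protein stain as relative cell number at 560 nm; sub-confluent cells exposed 48 h before staining; fitted both ways against DMSO so gain or loss of cell number.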 As to conditions: primary human coronary artery smooth muscle cells.
Read-out in test [16]: Monokine induced gamma interferon (MIG), CXCL9 (gene 4283)
Briefly: BSK_CASM3C_MIG: BioMAP Diversity Plus: CASM3C Assay for Monokine induced gamma interferon (MIG) Biomarker Activity (AID 2283048).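 Also: MIG protein level measured by ELISA.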 As to conditions: primary human coronary artery smooth muscle cells; actives raise or lower the signal.

Read-out in test [17]: serum amyloid A (SAA), SAA1 (gene 6288)
As to the kind of experiment: BSK_CASM3C_SAA: BioMAP Diversity Plus: CASM3C Assay for serum amyloid A (SAA) Biomarker Activity (AID 2283049).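 Also: SAA protein level quantified by ELISA.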 The conditions noted are these: primary human coronary artery smooth muscle cells; actives raise or lower the signal.

The nature of test [18]: BSK_CASM3C_SRB: Viability Assessment in the BioMAP Diversity Plus: CASM3C Assay (AID 2283050). The conditions noted are these: primary human coronary artery smooth muscle cells.
Read-out in test [19]: Thrombomodulin, THBD (gene 7056)
As to the kind of experiment: BSK_CASM3C_Thrombomodulin: BioMAP Diversity Plus: CASM3C Assay for Thrombomodulin Biomarker Activity (AID 2283051).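 Also: thrombomodulin protein level measured by ELISA 24 h after dosing.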 The conditions noted are these: primary human coronary artery smooth muscle cells; actives raise or lower the signal.

Values joined by “and” are separate entries in the source; they are usually repeats but may differ in a detail not shown here. Identical values can stand only once. Some compounds were tested as several samples or in several runs, with calls that do not always agree. Active and inactive are the calls of the source. The calls were made as follows: active = hit-call score of the fitted dose curve at least 0.9, where 1 is the maximum; inactive = score below 0.9.

In general, AC50 refers to the concentration giving half of the maximal activity seen.

As for `CCn1nc(C)c2c1C(=O)NCC(c1ccc(O)cc1)=N2`, the result in [1], in test [2], in test [3], in test [4], in [5] and in [6] was inactive. Also, the outcome in [7], in [8], in [9], in test [10], in [11] and in test [13] was inactive. Moreover, the outcome in test [14], in test [16], in test [17], in [18] and in test [19] was inactive. The AC50 in test [12] is 2.51 µM (active); in test [15] it was 10 µM (active).
Consider `O=S1(=O)CCCO1`, for which the outcome in test [1], in [2], in [3], in test [4], in [5] and in test [6] was inactive. Moreover, the outcome in test [7], in [8], in test [9], in [10], in test [11] and in test [12] was inactive. Also, the result in test [13], in test [14], in test [15], in test [16], in test [17] and in [18] was inactive. Further, in [19], the outcome was inactive.
With `OC(O)(C(F)C(O)(O)C(F)(F)F)C(F)(F)F`, the outcome in test [1], in test [2], in [3], in test [4], in test [6] and in [7] was inactive. The result in test [8], in [10], in [11], in [12], in test [13] and in [14] was inactive. The outcome in test [15], in test [17], in test [18] and in [19] was inactive. The half-maximal activity concentration (AC50) in test [9] is 24.6 µM (active) and 20.5 µM (active); in [16] it was 33.3 µM (active) and 28.2 µM (active); in test [17], 49.1 µM (active).
Take `OC[C@H]1O[C@@H]2O[C@H]3[C@H](O)[C@@H](O)[C@@H](O[C@H]4[C@H](O)[C@@H](O)[C@@H](O[C@H]5[C@H](O)[C@@H](O)[C@@H](O[C@H]6[C@H](O)[C@@H](O)[C@@H](O[C@H]7[C@H](O)[C@@H](O)[C@@H](O[C@H]1[C@H](O)[C@H]2O)O[C@@H]7CO)O[C@@H]6CO)O[C@@H]5CO)O[C@@H]4CO)O[C@@H]3CO`: the outcome in test [1], in test [2], in test [3], in test [4], in test [5] and in test [6] was inactive. The result in test [7], in test [8], in [9], in test [10], in test [11] and in test [12] was inactive. The result in [13], in [14], in [15], in test [16], in test [17] and in [18] was inactive. Moreover, the result in [19] was inactive.
`c1ccc2cc3ccccc3cc2c1`: the outcome in [1], in test [2], in test [3], in [4], in [5] and in [6] was inactive. Further, the result in [7], in test [8], in test [9], in [10], in test [11] and in [12] was inactive. The result in [13], in [14], in [15], in [16], in [17] and in [18] was inactive. For the same molecule, the result in test [19] was inactive.
In the case of `O=C(O)c1cccc(C(=O)O)c1`, the outcome in test [1], in test [2], in test [3], in test [4], in test [5] and in test [6] was inactive. Also, the outcome in test [7], in test [8], in [9], in test [10], in test [11] and in test [12] was inactive. The outcome in [13], in [14], in test [15], in [16], in test [17] and in test [18] was inactive. In addition, in [19], the outcome was inactive.
For the molecule `NC(N)=O`, the result in test [1], in [2], in test [3], in [4], in test [5] and in test [6] was inactive. The outcome in test [7], in [8], in test [9], in [10], in test [11] and in [13] was inactive. Also, the outcome in [14], in test [15], in test [16], in [17], in test [18] and in test [19] was inactive.
